# Experimental data reported in PubChem BioAssay AID651899 (Broad Institute, 2012).
# Results with a measured potency or affinity are listed apart. Calls of active or inactive are those of the source. How the calls were made is not given here.
# Assay: cytotoxicity in HEK293 cells, dose response, cytotoxicity control, cell-based, plate reader, cherry-pick (AID 651899);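 further: cells exposed to compound for 48 hours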
# Conditions: series mostly up to 26 µM; activity change, negative = cytotoxicity: at the top concentration
row,SMILES,"activity change, negative = cytotoxicity"
1,O=C(N[C@H]1CC[C@@H](CCn2cc(-c3cccnc3)nn2)O[C@@H]1CO)c1ccccc1F,-2.93% (inactive)
2,O=C(c1cccc(F)c1)N1CC[C@@H]2[C@@H](CO)Nc3ccc(-c4cccc(F)c4)cc3[C@@H]21,4.74% (inactive)
3,CCOc1ccc(-n2c(SCC(N)=O)nc3c(c2=O)SCC3)cc1,7.2% (inactive)
4,O=C(Nc1ncc2c(n1)CC(c1cccc(Cl)c1)CC2=O)c1ccco1 (stereo unspecified),5.23% (inactive)
5,C/C=C/c1ccc2c(c1)O[C@@H](CN(C)C(=O)Nc1ccccc1)[C@H](C)CN([C@H](C)CO)S2(=O)=O,-9.85% (inactive)
6,CC(CNC(=O)CCCn1ncn2c(cc3occc32)c1=O)c1ccccc1 (stereo unspecified),-20.8% (inactive)
7,CCOc1ccc(CCNC(=O)c2cnc(C)cn2)cc1OCC,-3.56% (inactive)
8,COc1ccc(C(=O)Nc2cccc(NC(=O)c3cccs3)c2)cc1,6.74% (inactive)
9,COc1cc(C(=O)Nc2cccnc2)cc(OC)c1OC,-20.2% (inactive)
10,O=C(CSc1nnc(-c2ccncc2)n1-c1ccc(Cl)cc1)NCc1cccs1,-11.3% (inactive)
11,O=C(Cc1ccccc1)N1CC[C@@H]2[C@H]1c1cc(Br)ccc1N[C@@H]2CO,0.854% (inactive)
12,C/C=C/c1ccc2c(c1)O[C@@H](CN(C)C(=O)Cc1cccnc1)[C@H](C)CN([C@H](C)CO)S2(=O)=O,7.53% (inactive)
13,Cc1cc2c(c(=O)n1Cc1cccnc1)C(c1cccs1)C(C#N)=C(N)O2 (stereo unspecified),-4.37% (inactive)
14,COC(=O)C1=C(C)Nc2sc(C(N)=O)c(N)c2C1c1ccncc1 (stereo unspecified),10.5% (inactive)
15,Cc1c(NC(=O)c2cc3ccccc3o2)cccc1-n1cnnn1,-12.2% (inactive)
16,CC(Oc1ccc2ccc(=O)oc2c1)C(=O)N1CCOCC1 (stereo unspecified),-12.7% (inactive)
17,Cc1ccccc1S(=O)(=O)NCC[C@H]1CC[C@@H](NC(=O)Nc2cccc(F)c2)[C@H](CO)O1,-4.64% (inactive)
18,CC(Oc1ccc2c(-c3ccccc3)cc(=O)oc2c1)C(=O)NCc1ccccn1 (stereo unspecified),-28.5% (inactive)

row,SMILES,"activity change, negative = cytotoxicity"
1,CN1c2ccc(-c3cccc(F)c3)cc2[C@H]2[C@H](CCN2C(=O)C2CCOCC2)[C@H]1CO,20.7% (inactive)
2,COc1ccc(F)cc1C(=O)C1CCCN(C(=O)c2ccc(C(C)=O)s2)C1 (stereo unspecified),16.8% (inactive)
3,O=C1CCCc2c1cc(C(=O)NCc1ccco1)c(=O)n2-c1ccc(Cl)cc1,0.469% (inactive)
4,C=CCn1c(COc2ccccc2F)nnc1SCCN1C(=O)c2ccccc2C1=O,12.7% (inactive)
5,O=C(Nc1nccs1)[C@H]1[C@H](CO)[C@H]2Cn3c(ccc(-c4cccnc4)c3=O)[C@H]2N1CC1CCCC1,-6.31% (inactive)
6,Cc1c(OC(C)C(=O)NCc2ccccn2)ccc2c3c(c(=O)oc12)CCC3 (stereo unspecified),-25.5% (inactive)
7,CCC(=O)N1CC[C@@H]2[C@H]1c1cc(-c3cccc(F)c3)ccc1N(C)[C@H]2CO,29.8% (inactive)
8,C/C=C/c1ccc2c(c1)O[C@@H](CN(C)C(=O)Nc1ccc(OC)cc1)[C@@H](C)CN([C@@H](C)CO)S2(=O)=O,26.7% (inactive)
9,O=C(c1ccncc1)N1CC[C@@H]2[C@H](CO)Nc3ccc(Br)cc3[C@@H]21,-1.15% (inactive)
10,O=C(Nc1cccnc1)C1CCN(S(=O)(=O)c2ccc(Cl)cc2)CC1,-11.1% (inactive)
11,O=C(CSc1n[nH]c(-c2cccnc2)n1)Nc1ccnc2ccccc12,-8.88% (inactive)
12,CCC(Sc1nc2ccsc2c(=O)n1Cc1ccc(C(=O)O)cc1)C(=O)Nc1cccc(OC)c1 (stereo unspecified),60% (inactive)
13,COCC(=O)N1CC[C@@H]2[C@@H](CO)N(C)c3ccc(-c4ccc(F)cc4)cc3[C@@H]21,12.1% (inactive)
14,CC1CN(C(=O)Nc2ccc3snnc3c2)c2ccccc21 (stereo unspecified),-12.4% (inactive)
15,O=C(Nc1ccc(F)c(F)c1)C1CCN(S(=O)(=O)c2cccs2)CC1,-28.7% (inactive)
16,O=C(C[C@@H]1C[C@H]2c3cc(NC(=O)c4cccnc4)ccc3O[C@H]2[C@@H](CO)O1)NCc1cc(F)ccc1F,-2.27% [at 23.5 µM] (inactive)
17,CNC(=O)C[C@H]1CC[C@@H]2[C@H](COC[C@@H](O)CN2C(=O)Nc2ccc(Cl)c(Cl)c2)O1,11.3% (inactive)
18,CCOC(=O)c1c(N)sc(C(N)=O)c1C,28.2% (inactive)
